From the supplement of paper PMC10811239

Legend:
[1] = tested on: LEGO organoid PTCC (PTEN-/-; TP53-/-; CDKN2A-/-; CDKN2B-/-); assay: bioluminescence (viable cell) signal fold change after vs before treatment, normalised to DMSO (ratio); higher = more tumour cell growth / less inhibition; conditions: 10 µM; treatment time 6 days
Method: (§1)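 Luc2-labelled iPSC-derived glioblastoma-like organoids (LEGOs, genotypes PT = PTEN-/-;TP53-/-, PTCC = plus CDKN2A/B-/-, PTN = plus NF1-/-) were treated with 10 uM drug for 6 days (applied every other day) at 37 C. Bioluminescence imaging was done before treatment and 2 days after the last dose. BLI signals were normalised to the DMSO control on the same day and then to the pre-treatment signal (N=3).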

[2] = tested on: LEGO organoid PTN (PTEN-/-; TP53-/-; NF1-/-); assay: as above; conditions: 10 µM; treatment time 6 days
Method: as §1

Structure (SMILES)	bioluminescence [1]	bioluminescence [2]
CCC(CC)O[C@@H]1C=C(C(=O)O)C[C@H](N)[C@H]1NC(C)=O [Oseltamivir acid]	0.404	1.58
COc1ccccc1OCC(O)COC(N)=O (stereo unspecified) [Methocarbamol]	1.84	2.82
C[C@H]1[C@H](NC(=O)/C(=N\OC(C)(C)C(=O)O)c2csc(N)n2)C(=O)N1S(=O)(=O)O [Aztreonam]	0.795	1.4
CCC(C)(C)C(=O)O[C@H]1C[C@@H](C)C=C2C=C[C@H](C)[C@H](CC[C@@H]3C[C@@H](O)CC(=O)O3)[C@H]21 [Simvastatin]	1.71	0.364
NCC[C@H](O)C(=O)N[C@@H]1C[C@H](N)[C@@H](O[C@H]2O[C@H](CN)[C@@H](O)[C@H](O)[C@H]2O)[C@H](O)[C@H]1O[C@H]1O[C@H](CO)[C@@H](O)[C@H](N)[C@H]1O.O=S(=O)(O)O.O=S(=O)(O)O [Amikacin disulfate]	1.21	0.614
CC(C)Nc1cccnc1N1CCN(C(=O)c2cc3cc(NS(C)(=O)=O)ccc3[nH]2)CC1.CS(=O)(=O)O [Delavirdine mesylate]	0.912	1.76
C/C=C(/C)C(=O)O[C@H]1C(C)=C[C@]23C(=O)[C@@H](C=C(CO)[C@@H](O)[C@]12O)[C@H]1[C@@H](C[C@H]3C)C1(C)C [Ingenol Mebutate]	1.37	2.33
COc1ccc(CNc2nc(N3CCC[C@H]3CO)ncc2C(=O)NCc2ncccn2)cc1Cl [Avanafil]	0.873	1.11
Nc1ncnc2c1ncn2[C@@H]1O[C@H](CO)[C@@H](O)[C@H]1O [Adenosine]	0.746	0.654
CCCCC1C(=O)N(c2ccccc2)N(c2ccccc2)C1=O [Phenylbutazone]	1.76	2.68
CNC(=O)c1cc(Oc2ccc(NC(=O)Nc3ccc(Cl)c(C(F)(F)F)c3)cc2)ccn1.Cc1ccc(S(=O)(=O)O)cc1 [Sorafenib tosylate]	0.343	0.504
O=C1CCc2ccc(OCCCCN3CCN(c4cccc(Cl)c4Cl)CC3)cc2N1 [Aripiprazole]	0.382	0.284
FC(F)(F)c1ccc(CNc2ccc(Cc3c[nH]c4ncc(Cl)cc34)cn2)cn1 [Pexidartinib]	3.05	0.351
CCCCCOC(=O)Nc1nc(=O)n([C@@H]2O[C@H](C)[C@@H](O)[C@H]2O)cc1F [Capecitabine]	1.71	6.04
Cc1cn([C@H]2C[C@H](N=[N+]=[N-])[C@@H](CO)O2)c(=O)[nH]c1=O [Zidovudine]	1.35	3.76
COc1ccc(Cl)cc1C(=O)NCCc1ccc(S(=O)(=O)NC(=O)NC2CCCCC2)cc1 [Glyburide]	1.51	1.61
N[C@@H](CC(=O)O)C(=O)O [L-Aspartic acid]	1.1	0.451
Nc1nc2ccc(OC(F)(F)F)cc2s1 [Riluzole]	1.26	1.01
Cc1ccc(Nc2nccc(N(C)c3ccc4c(C)n(C)nc4c3)n2)cc1S(N)(=O)=O.Cl [Pazopanib HCl]	1.41	1.02
CCOc1nc2cccc(C(=O)O)c2n1Cc1ccc(-c2ccccc2-c2nn[nH]n2)cc1 [Candesartan]	1.68	2.99
Cn1c(=O)c2[nH]cnc2n(C)c1=O [Theophylline]	1.2	2.42
O.O.O.O.[Li][O]C(=O)CC(O)(CC(=O)[O][Li])C(=O)[O][Li] [Lithium citrate tetrahydrate]	0.787	1.25
CC(C)NCC(O)COc1ccc(CC(N)=O)cc1 (stereo unspecified) [Atenolol]	0.484	0.649
C[C@]12C=CC(=O)C=C1CC[C@@H]1[C@@H]2C(=O)C[C@@]2(C)[C@H]1CC[C@]2(O)C(=O)CO [Prednisone]	0.989	1.29
Nc1ccn([C@@H]2O[C@H](CO)[C@@H](O)[C@@H]2O)c(=O)n1 [Cytarabine]	1.15	0.51
NC(CO)(CO)CO.O=C(c1ccccc1)c1ccc2n1CCC2C(=O)O (stereo unspecified) [Ketorolac tromethamine salt]	1.57	2.19
CN1CCN2c3ncccc3Cc3ccccc3C2C1 (stereo unspecified) [Mirtazapine]	1.47	0.789
CCCC(CCC)C(=O)O.CCCC(CCC)C(=O)[O-].[Na+] [Divalproex Sodium]	0.404	0.401
